A selection: hits, their analogues and other compounds. The true share with any hit is near 2.2%.
TMEM16A inh – mouse TMEM16A channel inhibition, primary screen; Q8BHY3; AID 588511; normalized B-score (activity score, 25-100; higher = stronger inhibition) at 10 µM; 310,000 tested, 1.2% active; HEK293 TMEM16A/YFP iodide influx fluorescence, ionomycin;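 active = ratio plate-corrected score three or more library SD toward inhibition, starting fluorescence score within five deviations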;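 also: score derived from kinetic fluorescence span divided by baseline fluorescence per well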
TLR4-MyD88 BLA – inhibitors of human TLR4-MyD88 binding; O00206+Q99836; HeLa CL3-4 TLR4/MyD88 BLA complementation, FRET ratio; inhibition, % at 8.4 µM; 200,000 tested, 0.18% active; in the data active = inhibition above about 25%;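 also: 0% = vehicle and 100% = reference inhibitor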
ANO1 activ – activates or potentiates the mouse TMEM16A chloride channel | Q8BHY3 | HEK293 TMEM16A/YFP-H148Q/I152L, iodide quench fluorescence; hits give low values | B-score at 10 µM | 340,000 tested, 0.3% active;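 active = fluorescence-ratio B-score plate-corrected deviation score at least 3 library SD below zero, with starting fluorescence score within 5 deviations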;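 also: channel opened by trigger with iodide after compound preincubation; score built on the fluorescence ratio of max minus min over baseline; more negative score means more quench and so TMEM16A activation or potentiation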
TLR9-MyD88 inh – blocks human TLR9 binding to MyD88; AID 504734; 340,000 tested, 0.21% active; Q9NR96+Q99836; inhibition, % at 4.98 µM; CHO BLA complementation TLR9-MyD88, CCF4 FRET ratio;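 active = inhibition above the mean over all tested compounds plus 3 SD, cut at about 21% in these data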;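 also: 0% = DMSO only wells and 100% = clavulanate BLA inhibitor control wells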
NOD2 RIPK2 PPI – blocks binding of human NOD2 to RIPK2. 360,000 tested, 0.38% active. CHO BLA complementation NOD2-RIPK2, CCF4 ratio. inhibition, % at 4.98 µM. O43353. AID 624267; in the data active = inhibition above about 21%;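 also: 0% = vehicle only and 100% = reference blocker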
GRK2 aptamer HTS – blocks RNA aptamer binding to human GRK2 | P25098 | bead flow cytometry, FAM-aptamer displacement from GRK2 | inhibition of aptamer binding, % at 10 µM | 330,000 tested, 0.59% active | AID 488847;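 active = inhibition of aptamer binding above 40%, roughly 3 SD of noise, on plates passing a quality check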;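 also: median bead fluorescence of bound FAM aptamer so fluorescent compounds give negative values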
TMEM16A reconf – reconfirmed blocker of mouse TMEM16A calcium-activated chloride channel. 2,300 tested, 39% active. HEK293 TMEM16A/YFP-H148Q, iodide quench fluorescence; ionomycin added to raise cell calcium. shares compounds with TMEM16A inh. AID 652189. inhibition, % at 10 µM;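 active = mean duplicate percent inhibition, scaled so buffer wells are 0 and the reference blocker 100, over three buffer SD above buffer mean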
TMEM16A Ca cntr – calcium mobilization counter-screen hit for TMEM16A inhibitor series; shares compounds with TMEM16A inh; TMEM16A/YFP HEK293, Fluo4 calcium mobilization; calcium response (% of ionomycin), % at 10 µM; 2,300 tested, 2% active; AID 652231;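 active = duplicate-averaged calcium signal over 20% of the ionomycin maximum, relative to buffer baseline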;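 also: each well's signal is peak minus trough fluorescence divided by its pre-addition baseline; 0% = buffer wells and 100% = ionomycin wells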
Parental YFP cnt – acts in parental YFP-HEK293 cells lacking TMEM16A, counter-screen; shares compounds with TMEM16A inh; iodide YFP quench, ionomycin; YFP ratio F(max-min)/F0 at 10 µM; 2,300 tested, under 10 active;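 active = yellow fluorescent protein signal ratio exceeding the buffer control mean by over 5 SD of those controls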;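 also: ratio is mean of duplicate wells from kinetic YFP trace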
ClC-1 rat inh – selectivity of TMEM16A inhibitors: inhibition of rat ClC-1 chloride channel; shares compounds with TMEM16A inh; CHO ClC-1-YFP, iodide influx fluorescence quench; iodide control reads 0, buffer control 100; ratio percent, % at 10 µM; 2,300 tested, under 10 active;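 active = duplicate-mean ratio percent above the mean of iodide-only control wells, which defines zero, plus 5 of their SD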;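 also: higher percent means stronger block of ClC-1 iodide influx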
Active calls of the source: *; i = inactive; / = not tested or not shown.

SMILES	TMEM16A inh	TLR4-MyD88 BLA	ANO1 activ	TLR9-MyD88 inh	NOD2 RIPK2 PPI	GRK2 aptamer HTS	TMEM16A reconf	TMEM16A Ca cntr	Parental YFP cnt	ClC-1 rat inh
O=C(Nc1cc(Cl)cc(Cl)c1)N1Cc2ccccc2-n2nncc2C1	/	/	/	2	-4	/	/	/	/	/
CCCCCCC(C)(C)c1ccc([C@@H]2C[C@H](O)CC[C@H]2CCCO)c(O)c1	100*	/	i	-10	-4	0	i	i	-1.1	-6
O=c1[nH]c2ccccc2n1C1CCN(C(c2cc3ccccc3o2)c2nnnn2-c2ccc3c(c2)OCCO3)CC1 (stereo not given)	/	/	/	/	2	/	/	/	/	/
COc1ccc(C(c2nnnn2C2CCCC2)N2CCC3(CC2)C(=O)NCN3c2ccccc2)cc1 (stereo not given)	/	/	/	/	-31	/	/	/	/	/
Cc1cc(OC(=O)c2ccco2)c2c3c(c(=O)oc2c1)CCCC3	100*	16	i	-6	1	0	i	i	-1	-10
CC(C)N1OC2CC1c1nc3ccccc3n1C2 (stereo not given)	25*	/	i	-3	-11	0	i	i	-1.1	-18
CCOc1ccc(-n2c(O)c(/C=C3\C=Nc4ccccc43)c(=O)[nH]c2=O)cc1	i	/	i	1	1	0	22%*	40%*	-0.82	4
CCOC(=O)c1c(-c2ccc(OC)cc2)oc2ccc(OC(=O)N(C)C)cc12	100*	10	i	3	5	5	i	i	-1.2	-12
CCOC(=O)c1cc2ccccc2n1C1CCN(Cc2ccccc2)CC1	/	/	/	/	1	/	/	/	/	/
CCC(=NCCC(c1ccccc1)c1ccccc1)c1c(O)n(C)c(=O)n(C)c1=O	i	3	i	4	-19	1	/	/	/	/
CCN(CC)S(=O)(=O)c1ccc(N=Cc2c(O)n(-c3ccccc3)c(=O)[nH]c2=O)cc1	i	2	i	-4	-10	5	/	/	/	/
O=C(c1cc2c(s1)CCCCCC2)N1CCC2(CC1)OCCO2	i	-14	i	7	-2	2	/	/	/	/
CCc1sc(C(=O)N2CCC3(CC2)OCCO3)cc1Br	100*	18	i	6	-7	0	i	i	-1	-9
CC(C)=CCc1c(O)cc2c(c1O)C(=O)CC(c1ccc(O)cc1)O2 (stereo not given)	100*	/	i	5	0	0	i	i	-0.95	-16
CC12Nc3ccccc3C(=O)N1Cc1cnnn1-c1ccccc12 (stereo not given)	/	/	/	/	-8	/	/	/	/	/
Cc1ccc(N)c(C(=O)c2ccc(Br)cc2)c1	100*	5	i	-4	-2	23	i	i	-1.2	-7
CCN(CC)CCCN=C(C)c1c(O)n(C2CCCCC2)c(=O)[nH]c1=O	i	-3	i	-2	7	0	/	/	/	/
COc1cc2cc(C(=O)N3CC(COS(C)(=O)=O)c4ccc(O)cc43)[nH]c2c(OC)c1OC (stereo not given)	/	/	i	-1	11	/	/	/	/	/
CCN(CC)C(=O)N[C@H]1C[C@@H]2c3cccc4[nH]cc(c34)C[C@H]2N(C)C1	i	9	i	-1	-11	0	i	i	-1	-3
CCN(CC)c1ccc(N=Cc2c(O)n(Cc3ccco3)c(=O)[nH]c2=O)cc1	i	/	i	-1	-10	1	/	/	/	/
O=C(Oc1c(Cl)cc(Cl)c2ccccc12)N1CCCCC1	100*	-2	i	5	-9	0	i	i	-1	-10
